The results in this text go back to PubChem BioAssay.

Experiment [1] deals with Human papillomavirus type 1a protein E7 (residues 44-93). In words: small molecules binding HPV E7 44-93 – biochemical, small-molecule microarray, residues 44-93, 635 nm fluorescence, primary screen (AID 1108).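 Further: E7 fragment applied at 1 µg/mL in TBST for 1 h at 4 C; score combines spot fluorescence with its signal to noise ratio.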 To be noted: fluorescence 635 nm, higher = more signal.
Experiment [2] is described as follows: hepatitis C replication reporter changes, two-sided – Huh7 cells, luciferase reporter, HCV replication inhibitor project, primary screen (AID 1109).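 Further: huh7 hepatoma cells harbouring a luciferase neomycin HCV replicon reporter; luciferase luminescence as measure of HCV replicon replication; test concentration not given here.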 The conditions noted are these: Huh7 HCV replicon luciferase reporter, 48 h; higher = more signal.
The target in experiment [3] is Left-right determination factor 2 (Homo sapiens) (UniProt O00292). Put plainly: small molecules binding LEFTY2 protein – biochemical, small-molecule microarray, 635 nm fluorescence scan, primary screen (AID 1110). To be noted: higher = more signal.
Left-right determination factor 2 (Homo sapiens), sequence (O00292 whole entry, looked up): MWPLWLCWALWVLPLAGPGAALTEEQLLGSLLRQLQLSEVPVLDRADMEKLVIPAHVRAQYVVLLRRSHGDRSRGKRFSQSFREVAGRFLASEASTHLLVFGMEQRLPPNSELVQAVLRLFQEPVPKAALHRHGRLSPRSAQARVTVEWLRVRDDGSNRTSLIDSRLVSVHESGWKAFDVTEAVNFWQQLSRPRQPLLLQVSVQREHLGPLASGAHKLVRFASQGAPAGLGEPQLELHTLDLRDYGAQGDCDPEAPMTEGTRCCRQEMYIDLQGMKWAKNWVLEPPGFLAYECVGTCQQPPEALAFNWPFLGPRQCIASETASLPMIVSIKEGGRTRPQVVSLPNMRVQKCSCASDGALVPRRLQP
Experiment [4] deals with Calmodulin-1 (Homo sapiens) (UniProt P0DP23). Put plainly: small molecules binding calmodulin-1 with EGTA – biochemical, small-molecule microarray, Cy5-labelled CALM1, profiling panel (AID 1111).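 Further: labelled calmodulin applied in Tris saline Tween buffer holding calcium plus EGTA and DTT.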 To be noted: Cy5-CALM1 binding fluorescence, higher = more signal.
Experiment [5] shares this target. In words: small molecules binding Ca-loaded calmodulin-1 – biochemical, small-molecule microarray, Cy5-labelled CALM1, plus calcium, artefact control for SMM control-protein annotation, profiling panel (AID 1112).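 Further: score merges spot fluorescence with signal to noise from triplicate slides.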 The conditions noted are these: Cy5-CALM1 binding fluorescence, higher = more signal.
A short description of experiment [6]: probe aWnt5a binding to arrayed compounds – biochemical, biotinylated probe, 635/667 nm fluorescence, primary screen (AID 1113).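 Further: score merges 667 nm fluorescence intensity with signal-to-noise per printed feature.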 To be noted: small-molecule microarray, higher = more signal.
Experiment [7] is described as follows: probe aShh binding to arrayed compounds – biochemical, biotinylated probe, 635/667 nm fluorescence, primary screen (AID 1114).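 Further: probe is biotin-labelled aShh protein from a stem cell growth factor screen; measures binding of labelled protein to compounds printed on the slide; score merges feature fluorescence at 667 nm with signal-to-noise.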 The conditions noted are these: small-molecule microarray, higher = more signal.
Experiment [8] can be described thus: probe aNog binding to arrayed compounds – biochemical, biotinylated probe, 635/667 nm fluorescence, primary screen (AID 1115).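 Further: probe is biotinylated aNog protein used at 0.15 µg/mL for 1 h at 4 C; z-score combines 667 nm fluorescence of each spot with its signal to noise.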 The conditions noted are these: small-molecule microarray, higher = more signal.
Experiment [9] concerns the target Torsin-1A-interacting protein 1 (Homo sapiens) (UniProt Q5JTV8). Put plainly: compound microarray binding of lysate hLAP1 – cell lysate, small-molecule microarray, COS7 lysate, 635/667 nm fluorescence, primary screen (AID 1116). To be noted: 635 nm fluorescence, higher = more signal.
In experiment [10] the target is Alpha-bungarotoxin (Bungarus multicinctus) (UniProt P60615). Put plainly: compounds binding labelled alpha-BTX control protein – biochemical, small-molecule microarray, Alexa647 label, 635/667 nm fluorescence, artefact control for SMM control protein annotation, profiling panel (AID 1117). To be noted: alpha-BTX-A647 binding fluorescence, higher = more signal.
Alpha-bungarotoxin (Bungarus multicinctus), sequence (P60615 whole entry, looked up): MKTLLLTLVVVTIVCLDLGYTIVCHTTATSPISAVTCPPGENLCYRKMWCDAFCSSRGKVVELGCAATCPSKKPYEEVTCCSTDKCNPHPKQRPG
Experiment [11] deals with Albumin (Bos taurus) (UniProt P02769). Put plainly: compounds binding labelled BSA control protein – biochemical, small-molecule microarray, Alexa647 label, 635/667 nm fluorescence, artefact control for SMM control protein annotation, profiling panel (AID 1118).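 Further: score merges 667 nm emission intensity and signal-to-noise per printed compound spot.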 To be noted: BSA-A647 binding, fluorescence 635 nm, higher = more signal.
Albumin (Bos taurus), sequence (P02769 whole entry, looked up): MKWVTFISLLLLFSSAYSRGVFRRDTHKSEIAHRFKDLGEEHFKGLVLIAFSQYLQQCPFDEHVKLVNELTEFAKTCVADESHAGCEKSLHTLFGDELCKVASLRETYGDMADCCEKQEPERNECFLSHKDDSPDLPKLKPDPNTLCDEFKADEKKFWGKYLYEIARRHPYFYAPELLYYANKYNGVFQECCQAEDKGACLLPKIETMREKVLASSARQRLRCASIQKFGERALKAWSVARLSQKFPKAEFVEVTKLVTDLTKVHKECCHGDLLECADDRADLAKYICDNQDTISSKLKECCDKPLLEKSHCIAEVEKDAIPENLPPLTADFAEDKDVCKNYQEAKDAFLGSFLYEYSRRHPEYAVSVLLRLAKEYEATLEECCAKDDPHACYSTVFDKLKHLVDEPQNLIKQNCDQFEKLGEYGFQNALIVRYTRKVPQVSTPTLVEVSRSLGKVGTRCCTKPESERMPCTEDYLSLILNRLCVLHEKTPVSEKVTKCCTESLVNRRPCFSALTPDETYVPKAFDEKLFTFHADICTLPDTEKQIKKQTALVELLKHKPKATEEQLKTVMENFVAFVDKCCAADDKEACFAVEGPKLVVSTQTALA
Experiment [12] in a line: probe aXIP binding to arrayed compounds – biochemical, NeuroSMM set, 635/667 nm fluorescence, primary screen (AID 1119).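 Further: probe is the protein aXip251-270 applied at 1 µg/mL to compound-printed slides; binding of probe to printed compounds measured as 667 nm fluorescence plus signal to noise.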 The conditions noted are these: small-molecule microarray, higher = more signal, called active from +8 up or from −8 down.
A short description of experiment [13]: probe aNOTCH3 binding on compound microarray – biochemical, small-molecule microarray, 635/667 nm fluorescence, primary screen (AID 1120).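 Further: probe is a biotin-tagged antibody raised against NOTCH3 rather than NOTCH3 protein; score merges spot fluorescence near 667 nm with spot signal to noise.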 The conditions noted are these: higher = more signal.
Experiment [14] in a line: probe aNOTCH2 binding on compound microarray – biochemical, small-molecule microarray, 635/667 nm fluorescence, primary screen (AID 1121).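 Further: score merges feature fluorescence read at 667 nm with its signal to noise.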 The conditions noted are these: higher = more signal.
The target in experiment [15] is Carbonic anhydrase 2 (Homo sapiens) (UniProt P00918). In words: compounds binding carbonic anhydrase 2 – biochemical, small-molecule microarray, Alexa647-labelled CAII, profiling panel (AID 1122). The conditions noted are these: CAII-A647 binding fluorescence, higher = more signal.
The nature of experiment [16]: COS7 lysate on small-molecule microarray, probe aHis, 635 nm (AID 1123).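 Further: z-score combines 667nm fluorescence intensity with signal-to-noise per printed compound spot.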 To be noted: COS7 cell lysate, fluorescence, higher = more signal.
A short description of experiment [17]: probe aLAP1 signal on lysate-treated microarray – cell lysate, small-molecule microarray, COS7 lysate, primary screen (AID 1124).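 Further: lysate comes from COS7 cells expressing LAP1 and is applied at 0.3 µg/mL; score merges spot fluorescence near 667 nm with signal-to-noise over triplicate slides.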 To be noted: probe aLAP1, fluorescence, higher = more signal.
Experiment [18] concerns Sam68 (KHDRBS1). In words: compounds binding KHDRBS1 protein – biochemical, small-molecule microarray, 635 nm fluorescence, primary screen (AID 1125).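 Further: score merges 667 nm channel intensity with signal to noise over triplicate slides.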 The conditions noted are these: higher = more signal.
Experiment [19] concerns Chordin-like protein 2 (CHRDL2). Put plainly: compounds binding chordin-like 2 – biochemical, small-molecule microarray, 635 nm fluorescence, primary screen (AID 1126).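 Further: printed compound slides probed with Chrdl2 protein at 4 µg/mL for 1 h at 4 C; score merges 667 nm emission intensity with signal to noise over three replicate slides.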 To be noted: fluorescence 635 nm, higher = more signal.
Experiment [20] deals with Concanavalin-A (Canavalia ensiformis) (UniProt P02866). Put plainly: compounds binding concanavalin A lectin – biochemical, small-molecule microarray, Alexa647 label, 635 nm, artefact control for SMM control protein annotation, primary screen (AID 1127).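 Further: z combines 667 nm emission intensity with signal-to-noise across three replicate slides.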 The conditions noted are these: ConA-A647 binding fluorescence, higher = more signal.
Concanavalin-A (Canavalia ensiformis), sequence (P02866 whole entry, looked up): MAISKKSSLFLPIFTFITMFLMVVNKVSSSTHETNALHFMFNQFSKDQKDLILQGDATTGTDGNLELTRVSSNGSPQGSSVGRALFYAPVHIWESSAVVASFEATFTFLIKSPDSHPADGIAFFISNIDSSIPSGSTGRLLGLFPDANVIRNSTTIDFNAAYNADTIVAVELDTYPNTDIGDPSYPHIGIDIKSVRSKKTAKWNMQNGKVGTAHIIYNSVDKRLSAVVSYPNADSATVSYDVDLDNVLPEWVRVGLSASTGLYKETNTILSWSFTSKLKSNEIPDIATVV

Activity calls are given as the source filed them.

Torsin-1A-interacting protein 1 (Homo sapiens), sequence (Q5JTV8 whole entry, looked up): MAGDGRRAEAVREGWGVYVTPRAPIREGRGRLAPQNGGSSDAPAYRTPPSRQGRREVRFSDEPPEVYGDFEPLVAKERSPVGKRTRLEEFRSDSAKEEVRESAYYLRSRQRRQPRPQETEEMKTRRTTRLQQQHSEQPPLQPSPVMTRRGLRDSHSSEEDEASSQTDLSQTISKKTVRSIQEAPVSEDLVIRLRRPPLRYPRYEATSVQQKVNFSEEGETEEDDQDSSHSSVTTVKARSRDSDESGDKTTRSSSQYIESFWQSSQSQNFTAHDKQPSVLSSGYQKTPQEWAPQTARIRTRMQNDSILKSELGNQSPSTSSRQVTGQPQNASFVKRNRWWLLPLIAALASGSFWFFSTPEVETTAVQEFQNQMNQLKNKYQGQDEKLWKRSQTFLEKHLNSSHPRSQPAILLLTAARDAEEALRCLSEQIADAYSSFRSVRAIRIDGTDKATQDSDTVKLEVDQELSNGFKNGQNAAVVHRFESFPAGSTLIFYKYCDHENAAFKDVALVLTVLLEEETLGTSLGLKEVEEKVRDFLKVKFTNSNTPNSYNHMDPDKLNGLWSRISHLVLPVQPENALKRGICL

Take `CC(C)C[C@@H]1NC(=O)[C@@H]2C[C@H](C(=O)NCc3ccc(F)cc3)[C@H](c3ccc(O)cc3)N2C1=O`: the composite z-score in [1] is 1.11; in experiment [3] it was 0.1; in experiment [4], 1.35; in experiment [5] it was -0.166; in experiment [6], -0.147; in [7], 0.191. The composite z-score in experiment [8] is -0.319; in [9] it was 1.03; in [10] it was 0.896; in experiment [11] it was -0.674; in [13] it was -0.222; in experiment [14], -0.126. The composite z-score in experiment [15] came to 0.47; in experiment [16] it was 2.61; in experiment [17], 0.38; in [18], 0.425; in experiment [19] it was 0.448; in [20] it was 1.18. In addition, the z-score in [2] was -0.738. For the same compound, in experiment [12], the composite Z-score is 0.63 (inactive).
As to `COC(=O)[C@@]1(Cc2ccc(OC)cc2)[C@H]2c3cc(C(=O)N4CCCC4)n(CCF)c3C[C@H]2CN1C(=O)c1ccccc1`, the composite z-score in experiment [1] was 0.632; in experiment [3] it was -0.191; in experiment [4], 2.03; in experiment [5] it was 0.77; in [6] it was 1.34; in experiment [7], 2.55. Besides, the composite z-score in experiment [8] was 3.06; in [9], 1.19; in experiment [10], 1.04; in experiment [11], 0.978; in experiment [13] it was 1.97; in experiment [14], 1.15. Moreover, the composite z-score is 0.755 in [15]; 3.15 in experiment [16]; 0.478 in [17]; 0.757 in experiment [18]; -0.258 in [19]; 0.99 in experiment [20]. Further, in [2], the z-score is -1.27. In addition, the composite Z-score in experiment [12] was 0.573 (inactive).
Turning to `COc1cc2c(cc1OC)CN(C(=O)[C@@H]1[C@H]3C(=O)O[C@H](c4ccccc4)[C@H](c4ccccc4)N3[C@H](c3ccc(OCCO)cc3)[C@@]13C(=O)Nc1ccc(C#CCCO)cc13)CC2`, the composite z-score in experiment [1] worked out at 1.44; in [3] it was 1.01; in [4], 1.73; in experiment [5] it was 1.01; in experiment [6], 0.265; in experiment [7], 0.391. Also, the composite z-score is 1.8 in [8]; 1.33 in experiment [9]; 1.36 in [10]; 0.379 in [11]; 0.81 in [13]; -0.0669 in experiment [14]. Also, the composite z-score in experiment [15] came to 0.428; in experiment [16], 2.92; in [17] it was 0.364; in [18], 1.3; in experiment [19], 0.703; in experiment [20] it was 1.02. Moreover, the z-score in experiment [2] is -1.53. In addition, in experiment [12], the composite Z-score was 1.29 (inactive).
On to `Cc1ccc(S[C@]2(C(=O)NCc3ccccc3)CC(=O)N(C3Cc4ccccc4C3)[C@@H]2c2ccc(CO)cc2I)cc1`, for which the composite z-score in experiment [1] is 0.241; in [3], -1.53; in experiment [4], -0.733; in experiment [5] it was -0.0933; in experiment [6], -0.0896; in experiment [7], -0.364. In addition, the composite z-score was -0.0496 in [8]; -0.129 in experiment [9]; 1.3 in experiment [10]; 0.254 in [11]; -0.187 in experiment [13]; -0.0716 in experiment [14]. The composite z-score is 0.341 in [15]; 0.401 in [16]; 0.458 in [17]; 0.269 in experiment [18]; -0.224 in experiment [19]; -0.462 in experiment [20]. The z-score in experiment [2] is -1.63. The composite Z-score in experiment [12] is 3.63 (inactive).
Take `COCCOC(=O)N1C(=O)[C@@]2(c3cc(C#CC4(O)CCCCCC4)ccc31)[C@H](C(=O)NC[C@H](O)c1ccccc1)[C@H]1C(=O)O[C@H](c3ccccc3)[C@H](c3ccccc3)N1[C@@H]2c1ccc(OCCO)cc1`: the composite z-score in experiment [1] was 1.38; in experiment [3] it was 0.358; in experiment [4] it was 0.7; in [5] it was 0.383; in experiment [6], -0.282; in experiment [7], -0.638. In addition, the composite z-score was 0.14 in experiment [8]; 0.394 in [9]; 0.598 in [10]; 0.067 in [11]; -0.0328 in experiment [13]; -0.0995 in [14]. In addition, the composite z-score in experiment [15] amounted to 0.495; in [16], 1.23; in experiment [17], 0.217; in experiment [18], 1.3; in [19], 0.223; in [20] it was 1.13. Also, the z-score in [2] is -1.73. Further, the composite Z-score in [12] was 0.244 (inactive).
